# From PubChem BioAssay
# FBW7 act: FBW7 E3 ligase activators, primary screen, biochemical, AlphaScreen, human. 650,000 tested, 0.13% active. normalized activity (activation), % at 26.1 µM. F-box/WD repeat-containing protein 7 (Homo sapiens), Q969H0. AlphaScreen FBW7–phospho-cyclin E peptide binding, activator screen; in the data active = normalized activity above about 1.9%;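 note: purified mutant Fbw7 with reduced substrate affinity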
# MITF inh: MITF inhibitors, primary screen, biochemical, AlphaScreen, human | AlphaScreen MITF homodimerization, bead proximity signal | inhibition, % at 2.6 µM | 650,000 tested, 0.91% active; in the data active = inhibition above about 50%;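 note: 0% = vehicle wells with protein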
# TEAD-YAP inh: TEAD-YAP interaction inhibition, primary screen, TEAD-YAP interaction inhibitor project, luminescence, HEK-TIYL cells. inhibition, % at 9.12 µM. 640,000 tested, 1.4% active. AID 1259422, 2018. TEAD-Gal4/YAP UAS-luciferase luminescence; in the data active = inhibition above about 32%;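 note: 0% = median of test compound wells and 100% = reference inhibitor wells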
# GPR151 activ: activators of human GPR151, primary screen, cell-based, PathHunter beta-arrestin, luminescence; G-protein coupled receptor 151 (Homo sapiens), Q8TDV0; PathHunter beta-arrestin GPR151 cells; activation, % at 11.2 µM; 650,000 tested, 1% active; in the data active = activation above about 4.9%;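 note: 0% = median of compound wells and 100% = cells with positive control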
# Target sequence (Q8TDV0 whole entry, looked up): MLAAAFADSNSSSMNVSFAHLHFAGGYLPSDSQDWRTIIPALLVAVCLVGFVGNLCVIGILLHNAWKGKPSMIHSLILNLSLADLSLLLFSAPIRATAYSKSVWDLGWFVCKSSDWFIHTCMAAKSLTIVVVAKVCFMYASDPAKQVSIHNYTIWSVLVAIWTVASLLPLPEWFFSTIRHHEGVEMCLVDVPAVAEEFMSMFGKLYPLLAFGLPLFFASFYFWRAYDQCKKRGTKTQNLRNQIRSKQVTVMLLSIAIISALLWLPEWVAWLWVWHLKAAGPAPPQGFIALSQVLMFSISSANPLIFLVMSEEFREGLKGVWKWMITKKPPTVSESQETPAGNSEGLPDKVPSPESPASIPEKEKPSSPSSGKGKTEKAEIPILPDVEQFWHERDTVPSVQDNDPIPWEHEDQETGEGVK
# The depositor's hits bear a star. Rows were chosen to be rich in hits. Some 3.5% of all compounds tested hit in one or more screens of this group.
SMILES,FBW7 act,MITF inh,TEAD-YAP inh,GPR151 activ
N[C@@H](Cc1ccccc1)C(=O)N1CCC(C(=O)Nc2ccc3[nH]ncc3c2)C1 (some centres not stated),0,15,-4,0
Cc1ccc(NC(=O)c2cnn3ccccc23)cc1C,0,-5,66*,-3
Cc1ccsc1-c1nc(CSCC(=O)N2CCCC2)c(C)o1,0,-3,46*,0
CCCCOC(=O)n1c(=O)oc2cc(S(=O)(=O)Nc3ccc(Cl)cc3)ccc21,0,-1,1,0
CCN1/C(=C/c2scc(-c3ccccc3)[n+]2C)C=Cc2cc(C)ccc21,-1,9,80*,4
CN1CC[C@H](Oc2ccnc(C(=O)Nc3ccc4[nH]ncc4c3)c2)C1,1,12,17,1
Nc1ccc(-c2nc3cc(N)ccc3o2)c(O)c1,0,-4,-15,-3
CSc1nnc(NC(=O)c2c(Cl)cccc2Cl)s1,0,-1,3,1
CNc1nc(Nc2ccc(OC)cc2)c2nccnc2n1,2.9*,17,5,-1
CCC(C)n1c(SCc2ccccc2Cl)nc2ccsc2c1=O (configuration not stated),0,1,51*,1
CC(=O)Oc1ccc(/C=C/c2ccc3cccc(OC(C)=O)c3n2)cc1[N+](=O)[O-],0,21,-7,-7
CNC(=O)c1ccccc1Nc1cc(NC(=O)Cc2c(Cl)cccc2Cl)ncc1C(F)(F)F,0,12,56*,-1
Cc1csc(NC(=O)CSc2nnc(-c3ccccn3)n2-c2ccccc2Cl)n1,0,-3,62*,0
Cc1ncc(CO)c(/C=N/Nc2nc3ccccc3[nH]2)c1O,-1,86*,-11,1
Cc1nc2sc(C(=O)Nc3nc4ccccc4s3)c(N)c2c(C)c1C,0,8,96*,2
COc1ccc2[nH]c3nc(SCC(=O)Nc4ccc(C(=O)NC5CC5)cc4)nnc3c2c1,0,9,5,1
CCCCC(=O)Nc1nc(-c2cc3ccccc3o2)cs1,1,7,-23,0
N#CCSc1nc2cc(C(=O)N3CCCC3)ccc2c(=O)n1-c1ccccc1,0,12,-7,0
Cn1nc(CC(=O)Nc2cccc(C(F)(F)F)c2)c2ccccc2c1=O,0,1,42*,3
COc1ccc(Cl)cc1C(=O)Nc1c2c(nn1-c1ccc(C)cc1C)CSC2,1,-1,-5,-1
Cc1cnc(NCCN2CCOCC2)nc1NCc1cccc(C(F)(F)F)c1,0,-6,32*,1
Cc1ccc(CCC(=O)Nc2ccc(Cl)cn2)o1,0,4,41*,-1
COc1cc2c(cc1OC)C(COc1ccc([N+](=O)[O-])cc1)N(C(=O)c1ccc3c(c1)OCO3)CC2 (configuration not stated),2.1*,11,1,-1
CCN1CCN(CCOc2ccccc2CO)CC1,-1,39,7,0
CCOc1ccccc1N1CCN(Cc2cc(OC)c(O)c(OC)c2)CC1,0,27,-2,1
SMILES,FBW7 act,MITF inh,TEAD-YAP inh,GPR151 activ
c1ccc(CN2CCC(N3CCN(C4CCCCCC4)CC3)CC2)cc1,0,21,-2,0
Cc1cccc(NC(=S)NC(=O)c2cccc(Br)c2)n1,0,14,-26,0
O=C(CC(Sc1cccc2cccnc12)c1ccc(OC(F)F)cc1)c1ccco1 (configuration not stated),-2,-14,51*,-2
OC(CNCC(O)c1ccccc1)c1ccccc1 (configuration not stated),0,17,8,-1
NC(=O)COC(=O)c1c(Cl)cccc1Cl,0,0,6,-1
CN(C)c1ccc(/C=N/Nc2nc3ccccc3o2)cc1,0,13,55*,-4
CC(Oc1cccc(Cl)c1)C(=O)Nc1ccc(F)c([N+](=O)[O-])c1 (configuration not stated),0,9,34*,0
COc1cc(C(=O)c2cc(Br)ccc2N)cc(OC)c1OC,0,13,51*,0
O=C(Cc1cc(F)ccc1F)NCC1CCC2(CCN(C(=O)c3ccoc3)CC2)O1 (configuration not stated),1,13,1,0
COc1ccc(CCNc2nc(Nc3cc(OC)c(OC)c(OC)c3)nc3nc[nH]c23)cc1,0,12,61*,3
c1cncc(CNc2nc(Nc3ccc4ncccc4c3)nc3c2ncn3-c2ccsc2)c1,0,3,33*,-1
CCNC(=O)CCCc1nc(-c2ccccc2Cl)no1,0,4,36*,-1
CCCCN1C(=O)S/C(=C/c2ccc(OC)cc2)C1=O,0,-11,-41,0
O=C(c1ccccc1F)N1CCCC(c2nc(N3CCOCC3)ncc2-c2ccncc2)C1 (configuration not stated),0,-4,56*,1
C#CCn1c(=O)c2c(OCCC)c(CC)cnc2n(C)c1=O,0,21,0,0
CCOc1ccc(Nc2ncnc3nc[nH]c23)cc1,0,2,51*,-2
CCn1nc(-c2ccc(OC)cc2)nc2c(=O)n(C)c(=O)nc1-2,0,7,96*,-9
Cc1cccc(CNC(=O)C2CC23CCN(C(=O)c2cc(-c4ccccc4)no2)CC3)n1 (configuration not stated),0,3,9,3
Cc1ccc(C(=O)NC(=S)Nc2cc(-c3nc4ncccc4o3)ccc2Cl)cc1,0,-7,-1,0
CC(C)OCCCNc1nnc2c3ccccc3n(C)c2n1,0,4,-3,0
CC(C)(C)c1ccc(C(=O)OCC(=O)Nc2ccc(C#N)cc2)cc1,0,17,14,0
CC(=O)Nc1ccc(NC(=O)c2cnc(N3CCN(Cc4ccc5c(c4)OCO5)CC3)s2)cc1,0,8,42*,-1
Nc1ncc(Br)cc1S(=O)(=O)NC1CCCCC1,0,-2,3,-1
COc1ccc(C2CC(=O)C3=C(C2)NC(C)=C(C(=O)OC2CCCC2)C3c2ccc(F)cc2)cc1OC (configuration not stated),0,1,37*,0
COc1ccc(-c2nc(NC3CCN(Cc4ccccc4)CC3)c3ncn(-c4ccsc4)c3n2)cc1,0,10,0,0
